“And” between values parts separate entries of the source, which are not always exact repeats. Equal entries are not always repeated. Results filed as inconclusive are left out. The source made the active and inactive calls. Calls follow the shape of the dose curve; as a rule, active = well fitted cell-killing curve with a large enough effect in the repeat runs; inconclusive = weak or mixed curves, or effect the other way; inactive = flat fitted curve, though single readings scatter.
% is scaled to controls: 0 for no effect and ±100 for the full control effect; potency is read from the fitted curve at half-maximal effect.

A short description of the assay: Caspase-3/7 induction in HepG2 cells by small molecules, qHTS cell viability counter screen (AID 1346981). Also: nearly all actives have a fitted effect of over 30% in size. Particulars: CellTiter-Fluor fluorescence, 17 h; series mostly up to 92.4 µM; activity change, negative = cytotoxicity: at the top concentration. The source says:
U.S. Tox21 Program National Center for Advancing Translational Sciences [NCATS] NIH Chemical Genomics Center [NCGC] U.S. Environmental Protection Agency [EPA] National Institutes of Environmental Health Sciences [NIEHS] National Toxicology Program [NTP] U.S. Food and Drug Administration [FDA] Tox21 Assay Overview: Apoptosis is a process of programmed cell death and plays a central role in the development of multicellular organisms. It is a highly regulated process and induces cell death by activating caspases, which are the members of cysteine aspartic acid-specific protease (caspase) family. Caspases involved in apoptosis are classified by their mechanism of action as initiator caspases (caspase-2, -8, -9 and -10) and executioner caspases (caspase-3, -6, and -7). Inhibition of apoptosis results in number of cancers, autoimmune diseases, inflammatory diseases and viral infection. To identify small molecule compounds that induce apoptosis, a homogeneous, luminescent Caspase-Glo 3/7 assay was used. Wild type HepG2 cells were used to screen Tox21 libraries for identifying caspase-3/7 activity inducers. Also cytotoxicity of the compounds was tested in parallel by measuring the cell viability using CellTiter-Fluor assay system in the same wells.
Tox21 Assay Protocol Summary: HepG2 cells were dispensed at 2,000 per well in 5uL of culture medium into white solid bottom 1536-well plates (Corning Life Sciences, Corning, NY) using a Multidrop Combi (Thermo Scientific, Waltham, MA) dispenser. The assay plates were incubated at 37 C and 5% CO2 for 5hr, and then 23nL of compounds dissolved in DMSO and positive control were transferred using a Pintool station ([…], San Diego, CA). The assay plates were incubated at 37C and 5% CO2 for 17hr. For cytotoxicity read, after 16hr incubation at 37C, 1uL CellTiter-Fluor reagent (Promega Corporation, Madison, WI) was added to each well of the assay plates using Flying Reagent Dispenser (FRD, Aurora Discovery, San Diego, CA). After 1hr incubation at 37C and 5% CO2, the fluorescence signal was quantified using a ViewLux plate reader (PerkinElmer, Shelton, CT).
In general terms: In qHTS, concentration-response curves come from the screen itself.
Consider `NCCCC(O)(P(=O)(O)O)P(=O)(O)O`, for which the “activity change, negative = cytotoxicity” value was 5.43% [at 42.5 µM] (inactive).

Regarding `CSc1ccc2c(c1)N(CCC1CCCCN1C)c1ccccc1S2` (stereo not given), the Potency was 60.9 µM (active) and 29.8 µM (active).

`CC(=O)Nc1ccc(O)cc1`: the Potency result is “inactive”.

Take `O=C1OC(=O)c2ccc3c4c(ccc1c24)C(=O)OC3=O`: the “activity change, negative = cytotoxicity” value was 1.67% (inactive).

For `CCCCCCCCCCCCCc1ccccc1`, the “activity change, negative = cytotoxicity” value was 4.45% [at 42.5 µM] (inactive).

Turning to `CCCCCCCCCCCCCCCCCO`, the activity change, negative = cytotoxicity is 9.49% [at 19 µM] (inactive).

Turning to `CCOC(=O)COc1ccc(C)cc1`, the “activity change, negative = cytotoxicity” value is 3.32% (inactive).

With `Cc1cncc(C)c1`, the “activity change, negative = cytotoxicity” value is 0.856% (inactive).

As for `OCCC(O)CO` (stereo not given), the “activity change, negative = cytotoxicity” value was -1.56% (inactive).

Consider `CCC(C)c1cc([N+](=O)[O-])cc([N+](=O)[O-])c1OC(=O)OC(C)C` (stereo not given), for which the Potency was 61.1 µM (active).

For the compound `OCCCc1cccnc1`, the “activity change, negative = cytotoxicity” value was 9.48% (inactive).

For `CO[C@H]1C=CO[C@@]2(C)Oc3c(C)c(O)c4c(O)c(cc(O)c4c3C2=O)NC(=O)/C(C)=C\C=C/[C@H](C)[C@H](O)[C@@H](C)[C@@H](O)[C@@H](C)[C@H](OC(C)=O)[C@@H]1C`, the Potency was 61.6 µM (active).

Regarding `CN(C)c1ccc(N=Nc2ccccc2C(=O)O)cc1`, the Potency was 54.5 µM (active).

As for `CCOC(OCC)C(=O)c1ccccc1`, the “activity change, negative = cytotoxicity” value was -0.653% (inactive).

Regarding `CCCCCCCC(OC)OC`, the “activity change, negative = cytotoxicity” value is -1.92% [at 42.5 µM] (inactive).

As for `Oc1c(Br)cc(Br)c2cccnc12`, the “activity change, negative = cytotoxicity” value was 7.08% [at 42.5 µM] (inactive).

In the case of `Cn1cccc1`, the “activity change, negative = cytotoxicity” value was -1.08% (inactive).

As to `CNC(=S)NN`, the “activity change, negative = cytotoxicity” value was 0.634% (inactive).

Take `c1cc2c3c(c1)ccc1cccc(c13)C2`: the “activity change, negative = cytotoxicity” value is 0.0648% (inactive).

As for `CCN(CC)c1cccc(C)c1`, the “activity change, negative = cytotoxicity” value is -0.054% (inactive).

Consider `CCc1c(C(=O)O)c(=O)cnn1-c1ccc(Cl)cc1`, for which the “activity change, negative = cytotoxicity” value is 3.99% (inactive).

In the case of `C[Si](C)O[Si](C)C`, the “activity change, negative = cytotoxicity” value is -0.9% (inactive).

Take `OCCN1CN(CCO)CN(CCO)C1`: the “activity change, negative = cytotoxicity” value was 7.92% (inactive).

With `CCOCOCC`, the “activity change, negative = cytotoxicity” value was 0.223% (inactive).

Take `CO[Si](CCCNCCNCCN)(OC)OC`: the “activity change, negative = cytotoxicity” value is -0.48% (inactive).

For the compound `Cc1oc(-c2ccccc2)nc1CCOc1ccc(C[C@H](Nc2ccccc2C(=O)c2ccccc2)C(=O)O)cc1`, the Potency is 43.3 µM (active).

With `c1ccc(Sc2ccccc2)cc1`, the “activity change, negative = cytotoxicity” value is -1.06% (inactive).

Turning to `CN1CN(C)CN(C)C1`, the “activity change, negative = cytotoxicity” value was -0.517% (inactive).

For the compound `CCCC(=O)OCC(COC(=O)CCC)OC(=O)CCC`, the “activity change, negative = cytotoxicity” value was -2.3% (inactive).

Turning to `NC(=O)C(=O)N/N=C/c1ccc([N+](=O)[O-])o1`, the “activity change, negative = cytotoxicity” value is 3.2% [at 42.5 µM] (inactive).

`CC(C)c1ccccc1N`: the “activity change, negative = cytotoxicity” value was -0.787% (inactive).

Turning to `CCC(C)c1ccccc1` (stereo not given), the “activity change, negative = cytotoxicity” value is -5.82% (inactive).

Take `O=C(c1ccccc1)c1cc(Cl)ccc1O`: the “activity change, negative = cytotoxicity” value is -0.4% (inactive).

On to `CCCCCCCC(=O)OCC`, for which the “activity change, negative = cytotoxicity” value was 0.415% (inactive).

`CC1CCCCC1`: the “activity change, negative = cytotoxicity” value was 6.38% (inactive).

Regarding `CC1=CCC(=O)O1`, the “activity change, negative = cytotoxicity” value is 1.18% (inactive).

With `S=P(N1CC1)(N1CC1)N1CC1`, the “activity change, negative = cytotoxicity” value is -1.6% (inactive).

For the compound `CCC(=O)OCCc1ccccc1`, the “activity change, negative = cytotoxicity” value was -0.814% (inactive).

Turning to `Clc1nc2ccccc2s1`, the “activity change, negative = cytotoxicity” value was 4.61% (inactive).

Take `C/C=C/C(=O)C1=C(C)CCCC1(C)C`: the “activity change, negative = cytotoxicity” value was 0.471% (inactive).

Source of the values: PubChem BioAssay (Tox21).
